BAZ2B block: qHTS Assay for Inhibitors of BAZ2B; Bromodomain adjacent to zinc finger domain protein 2B (Homo sapiens), Q9UIF8; AlphaScreen BAZ2B-H3K14Ac peptide displacement; Potency, µM (series often up to 114 µM), for inactives: at the top dose activity change, negative = inhibition, actives largely listed as inhibitors; 360,000 compounds, 4.4% hits; note: potency is the fitted concentration of half-maximal effect; % is set by controls: 0 for no effect and ±100 for the full control effect; nearly all actives have a fitted effect of over 60% in size
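AlphaScreen luminescence quantifies BAZ2B engagement of H3K14Ac peptide; the protein and biotinylated peptide are both at 50 nM final, buffer PBS pH 7.4 with 0.01% Tween-20, all steps at room temperature.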
PI5P4K alpha inh: qHTS for Inhibitors of phosphatidylinositol 5-phosphate 4-kinase (PI5P4K) | PI5P4Kalpha enzyme, ADP-Glo luminescence, 60 min; stronger effect = lower value | max response, % | 330,000 compounds, 1.2% hits | Phosphatidylinositol 5-phosphate 4-kinase type-2 alpha (Homo sapiens), P48426; active = max response of -50% or lower; inconclusive = between -30% and -50%; inactive = -30% or higher; note: value at the top dose of about 77 µM; % is set by controls: 0 for no effect and ±100 for the full control effect
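Single end-point luminescence (ADP-Glo) quantified ADP from PI5P4Kalpha turnover; ATP 5 microM final, 1 h at RT, 0.1% CHAPS and 0.28 mM EGTA in HEPES pH 7.4.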
HP1b chromo inh: HTS for Inhibitors of HP1-beta Chromodomain Interactions with Methylated Histone Tails | Chromobox protein homolog 1 (Homo sapiens), P83916 | AlphaScreen HP1-beta / biotin-H3K9me3 peptide binding | Potency, µM (doses to about 114 µM), without a hit: at the top dose activity change, negative = inhibition, hits mostly inhibitors | 390,000 compounds, 0.56% hits | AID 540317, 2011; note: potency is the fitted concentration of half-maximal effect; nearly all actives have a fitted effect of over 70% in size
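HP1-beta protein (50 nM final) preincubated 30 min at room temperature with biotinylated H3(1-18)K9me3 peptide (50 nM) in PBS pH 7.4, 0.01% Tween-20, then compound added for 30 min. AlphaScreen streptavidin donor/nickel chelate acceptor beads (10 ug/mL final), 30 min dark, luminescence read.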
KDM4E inh: qHTS Assay for Inhibitors of Human Jumonji Domain Containing 2E (JMJD2E). Lysine-specific demethylase 4E (Homo sapiens), B2RXH2. JMJD2E catalytic domain, FDH-coupled NADH fluorescence (FDH is formaldehyde dehydrogenase). Potency, µM (top dose mostly 57.1 µM), without a hit: at the highest dose activity change, negative = inhibition, most hits filed as inhibitors. 230,000 compounds, 1.6% hits. AID 2147, 2009; active = well fitted inhibition curve with a large enough effect, not every such curve was filed as active; inconclusive = small, poorly fitted or top-dose-only effect, or another doubt; inactive = no such curve, though single readings can be large or run the other way;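 note: potency is the fitted concentration of half-maximal effect; 0% = wells with enzyme and -100% = buffer wells without enzyme; nearly all actives have a fitted effect of over 50% in size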
L3MBTL1 inh: qHTS Assay for the Inhibitors of L3MBTL1. Potency, µM (titrated, usually from 57.1 µM), for the others: at the top dose activity, negative = inhibition, hits mostly inhibitors. AID 485360, 2010. AlphaScreen L3MBTL1–H3K9me1 peptide binding. 230,000 compounds, 0.66% hits; note: potency is the fitted concentration of half-maximal effect; % is set by controls: 0 for no effect and ±100 for the full control effect; nearly all actives have a fitted effect of over 60% in size
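AlphaScreen assay: L3MBTL1 (50 nM final) was preincubated 30 min at room temperature with biotinylated H3(1-15)K9me1 peptide (75 nM final), then 30 min with library compounds; streptavidin donor and nickel chelate acceptor beads (10 ug/mL final) added, 30 min dark.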
JMJD2A Tudor: qHTS Assay for Inhibitors of JMJD2A-Tudor Domain; 390,000 compounds, 4.4% hits; AlphaScreen JMJD2A-Tudor / H3K4me3 peptide binding; Lysine-specific demethylase 4A (Homo sapiens), O75164; Potency, µM (top dose mostly 114 µM), without a hit: at the top dose activity change, negative = inhibition, hits mostly inhibitors; note: potency is the fitted concentration of half-maximal effect; % is set by controls: 0 for no effect and ±100 for the full control effect; nearly all actives have a fitted effect of over 50% in size
Target sequence (O75164 whole entry, looked up, the tested form may be a part): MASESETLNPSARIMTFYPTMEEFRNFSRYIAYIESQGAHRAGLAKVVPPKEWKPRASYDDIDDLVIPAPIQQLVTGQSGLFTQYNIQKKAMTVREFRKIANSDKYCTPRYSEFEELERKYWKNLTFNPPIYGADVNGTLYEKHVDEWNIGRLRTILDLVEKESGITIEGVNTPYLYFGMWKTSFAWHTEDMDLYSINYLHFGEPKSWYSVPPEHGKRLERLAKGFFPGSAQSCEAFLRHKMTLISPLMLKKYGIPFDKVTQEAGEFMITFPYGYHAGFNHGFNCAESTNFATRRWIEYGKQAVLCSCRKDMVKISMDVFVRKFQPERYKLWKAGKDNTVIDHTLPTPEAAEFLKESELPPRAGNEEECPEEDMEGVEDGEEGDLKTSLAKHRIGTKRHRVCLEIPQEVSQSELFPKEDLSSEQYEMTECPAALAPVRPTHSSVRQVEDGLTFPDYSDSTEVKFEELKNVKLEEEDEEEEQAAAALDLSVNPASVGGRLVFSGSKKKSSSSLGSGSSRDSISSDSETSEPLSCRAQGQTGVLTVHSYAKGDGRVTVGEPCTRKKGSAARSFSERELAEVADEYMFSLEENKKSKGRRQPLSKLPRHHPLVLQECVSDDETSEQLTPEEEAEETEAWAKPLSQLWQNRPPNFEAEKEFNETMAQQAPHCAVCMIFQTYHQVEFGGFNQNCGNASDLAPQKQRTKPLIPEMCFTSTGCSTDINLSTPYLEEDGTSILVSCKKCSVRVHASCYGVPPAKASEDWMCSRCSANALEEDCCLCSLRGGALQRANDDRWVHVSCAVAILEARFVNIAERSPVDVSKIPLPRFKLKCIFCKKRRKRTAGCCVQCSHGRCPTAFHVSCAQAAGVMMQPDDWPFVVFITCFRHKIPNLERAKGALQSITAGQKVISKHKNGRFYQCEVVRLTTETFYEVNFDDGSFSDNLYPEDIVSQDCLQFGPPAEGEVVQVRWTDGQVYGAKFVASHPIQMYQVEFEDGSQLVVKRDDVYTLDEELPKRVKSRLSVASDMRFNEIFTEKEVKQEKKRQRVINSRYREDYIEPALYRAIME
An asterisk follows results filed as active; [ ] = remark or other dose. In the library only some 5.7% were active in any assay of this set; here they are far more common. Unless noted, calls come from the whole dose curve; as a rule, active = well fitted inhibition curve with a large enough effect; inconclusive = small, poorly fitted or top-dose-only effect; inactive = no such curve, though single readings can be large or run the other way.

Results for O=c1[nH]c(S)nc2sc3c(c12)CCCC3 ?
BAZ2B block: inconclusive; PI5P4K alpha inh: inconclusive; HP1b chromo inh: 0%; KDM4E inh: inconclusive; L3MBTL1 inh: -8%; JMJD2A Tudor: 25µM*

What do the screens show for `S=c1[nH]nc(Cc2noc3ccccc23)n1-c1ccc(Cl)cc1`?
BAZ2B block: -13%; PI5P4K alpha inh: -10; HP1b chromo inh: 0%; KDM4E inh: -8%; L3MBTL1 inh: -11%; JMJD2A Tudor: inconclusive

What do the screens show for `COc1cc(OC)c2c(C)cc(=O)oc2c1C(CCN1CCN(c2ccccc2)CC1)c1ccc2c(c1)OCO2` (stereo unspecified)?
BAZ2B block: 25µM*; PI5P4K alpha inh: -1; HP1b chromo inh: inconclusive; KDM4E inh: inconclusive; JMJD2A Tudor: 28µM*

How did CCOc1cccc2cc(-c3nc4sc5c(c4c(=O)[nH]3)CCC(C)C5)c(=O)oc12 (stereo unspecified) do in these assays?
BAZ2B block: -13%; HP1b chromo inh: 39%; JMJD2A Tudor: -9%

What do the screens show for `COc1ccc(CC2(CO)CCN(Cc3cccc(OC)c3OC)CC2)cc1`?
BAZ2B block: -14%; PI5P4K alpha inh: -3; HP1b chromo inh: 27%; KDM4E inh: -6%; L3MBTL1 inh: -7%; JMJD2A Tudor: -15%

How did CCOc1ccc(OC(=O)c2cn(-c3cccc(OC)c3)c(=O)c3ccccc23)cc1 do in these assays?
BAZ2B block: 1%; HP1b chromo inh: 33%[57 µM]; JMJD2A Tudor: -11%

How did O=C1C=C(Nc2ccccc2)C(=O)c2ccccc21 do in these assays?
BAZ2B block: 7.9µM*; PI5P4K alpha inh: -4; HP1b chromo inh: inconclusive; KDM4E inh: 2%; L3MBTL1 inh: inconclusive; JMJD2A Tudor: inconclusive

Results for Cc1cc(C)n(-c2cccc(C(=O)O)c2)n1 ?
BAZ2B block: -13%; PI5P4K alpha inh: 1; HP1b chromo inh: 17%; KDM4E inh: 5%; L3MBTL1 inh: -3%; JMJD2A Tudor: -8%

What do the screens show for `Cc1ccc(-c2ccc(/C=C3\C(=O)ON=C3c3ccccc3)o2)c([N+](=O)[O-])c1`?
BAZ2B block: 10µM*; HP1b chromo inh: -55%; KDM4E inh: -4%; L3MBTL1 inh: -2%; JMJD2A Tudor: 22µM*

What do the screens show for `O=C(/C=C/c1ccccc1)c1ccc2c(c1)OCCCCO2`?
BAZ2B block: 23%; PI5P4K alpha inh: -1; HP1b chromo inh: 95%; KDM4E inh: -3%; L3MBTL1 inh: 1%; JMJD2A Tudor: 41%

How did O=C(O)CSc1cc(C(=O)c2ccccc2O)cn2c(=O)c3c4c(sc3nc12)CCCC4 do in these assays?
BAZ2B block: 22µM*; PI5P4K alpha inh: inconclusive; HP1b chromo inh: 71µM*; KDM4E inh: -7%; JMJD2A Tudor: 35µM*

Results for CC(=O)N1c2ccccc2CC1C(=O)NCc1cccc(Cl)c1 (stereo unspecified) ?
BAZ2B block: 0%; HP1b chromo inh: 25%; JMJD2A Tudor: 3%

Results for N#Cc1c(/N=C/c2ccc(-c3ccccc3C(=O)O)o2)sc2c1CCCC2 ?
BAZ2B block: 45µM*; PI5P4K alpha inh: -14; HP1b chromo inh: -33%; JMJD2A Tudor: 79µM*

How did O=C(Nc1ccc(N2CCCCCC2)cc1)c1cccc(S(=O)(=O)N2CCOCC2)c1 do in these assays?
BAZ2B block: 32µM*; PI5P4K alpha inh: -11; HP1b chromo inh: -45%; L3MBTL1 inh: inconclusive; JMJD2A Tudor: 25µM*

What do the screens show for `CCN(CC)N=Nc1ccc(S(=O)(=O)Nc2nc(C)cc(C)n2)cc1`?
BAZ2B block: 3%; PI5P4K alpha inh: 1; HP1b chromo inh: 31%; L3MBTL1 inh: -1%; JMJD2A Tudor: -19%

Results for Cc1cc(OCC(=O)N2CCC(O)CC2)c2c(C)cc(=O)oc2c1 ?
BAZ2B block: -6%; PI5P4K alpha inh: 10; HP1b chromo inh: 16%; JMJD2A Tudor: -11%

What do the screens show for `CC(C)S(=O)(=O)C1=NSC2=NC(=O)/C(=C\c3ccc(-c4ccccc4)o3)C(=N)N21`?
BAZ2B block: inconclusive; PI5P4K alpha inh: -102*; HP1b chromo inh: 1%; KDM4E inh: 1%; L3MBTL1 inh: 9%; JMJD2A Tudor: -26%

Results for COc1ccc2cc1Oc1ccc(cc1)C[C@H]1c3c(cc4c(c3Oc3cc5c(cc3OC)CCN(C)[C@@H]5C2)OCO4)CCN1C ?
BAZ2B block: -38%; PI5P4K alpha inh: 1; HP1b chromo inh: inconclusive; KDM4E inh: inconclusive; JMJD2A Tudor: 35µM*

Results for COC(=O)c1c(NC(=S)Nc2ccc(C(=O)N3CCOCC3)cc2)sc2c1CCC2 ?
BAZ2B block: -23%; PI5P4K alpha inh: 3; HP1b chromo inh: 10%; KDM4E inh: -21%; L3MBTL1 inh: 0%; JMJD2A Tudor: -16%

What do the screens show for `COc1cc2c(C#N)c(N3CCCCC3)nc(N)c2c(N)n1`?
BAZ2B block: -1%; PI5P4K alpha inh: -28; HP1b chromo inh: 45%; KDM4E inh: inconclusive; L3MBTL1 inh: -3%; JMJD2A Tudor: -10%

Results for C#CCSc1nccc(-c2nn(-c3ccc(C)cc3)ccc2=O)n1 ?
BAZ2B block: -2%; PI5P4K alpha inh: -17; HP1b chromo inh: inconclusive; KDM4E inh: inconclusive; JMJD2A Tudor: 79µM*

Results for CSc1nc(-c2ccccc2)nc(N)c1C(C)=O ?
BAZ2B block: -3%; KDM4E inh: -13%

How did CCCNCC(=O)Nc1cccc(S(=O)(=O)NC2=NCCCCC2)c1 do in these assays?
PI5P4K alpha inh: -9; HP1b chromo inh: inconclusive; L3MBTL1 inh: -4%; JMJD2A Tudor: 1µM*

Results for Cc1c(C(=O)NCCc2ccccc2)cccc1-n1cnc2cccnc21 ?
BAZ2B block: -6%; HP1b chromo inh: 7%; JMJD2A Tudor: -13%

Results for CCN1CCN(c2cc(C)c3cc(NC(=O)c4ccc(Br)o4)ccc3n2)CC1 ?
BAZ2B block: 71µM*; PI5P4K alpha inh: 0; HP1b chromo inh: 6%; KDM4E inh: -2%; L3MBTL1 inh: -6%; JMJD2A Tudor: inconclusive

How did COc1ccc(N2CCN(C(=O)CS(=O)Cc3nc(-c4ccc(OC)c(OC)c4)oc3C)CC2)cc1 (stereo unspecified) do in these assays?
BAZ2B block: inconclusive; PI5P4K alpha inh: 0; HP1b chromo inh: 16%; JMJD2A Tudor: -23%

How did O=C(Oc1cccc2ccccc12)c1ccco1 do in these assays?
BAZ2B block: 5%; HP1b chromo inh: 58%; KDM4E inh: -2%; JMJD2A Tudor: 16%

What do the screens show for `CN(C)c1ccc(C(CNS(=O)(=O)c2ccc(F)c(F)c2)c2c[nH]c3ccccc23)cc1` (stereo unspecified)?
BAZ2B block: 22µM*; PI5P4K alpha inh: 7; HP1b chromo inh: 32µM*; KDM4E inh: -6%; L3MBTL1 inh: inconclusive; JMJD2A Tudor: 22µM*

Screening results as filed in PubChem.
